Experiment [1] in a line: qHTS assay for small molecule antagonists of peroxisome proliferator-activated receptor delta signaling (AID 588535; active = well fitted inhibition curve with a large enough effect in the signal ratio, with a control signal flat, not every such curve was filed as active; the % refers to the signal ratio;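 for max response: cells co-treated with a PPAR-delta agonist as stimulator during compound exposure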). The conditions noted are these: HEK293T PPARd-UAS-bla, beta-lactamase FRET ratio, 18 h; 460 nm channel. A digest of the protocol:
(§1)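 Compounds tested in titration on PPAR-delta-UAS-bla HEK293T cells grown in charcoal/dextran-stripped serum (2%); beta-lactamase activity read via CCF4 emission at 460 and 530 nm.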
Background: In qHTS, concentration-response curves come from the screen itself.

For experiment [2], the target named is Peroxisome proliferator-activated receptor delta (Homo sapiens) (UniProt Q03181). The experiment is described as above. The conditions noted are these: HEK293T PPARd-UAS-bla, beta-lactamase FRET ratio, 18 h; series mostly up to 76.7 µM. Put shortly:
as §1

In experiment [3] the target is Vitamin D3 receptor (Homo sapiens) (UniProt P11473). As to the kind of experiment: qHTS assay for small molecule antagonists of vitamin D receptor signaling (AID 588541).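 Note: receptor activated by calcitriol during compound treatment; % is set by controls: 0 for no effect and ±100 for the full control effect.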 The conditions noted are these: HEK293T VDR-UAS-bla, beta-lactamase ratio, antagonist mode; series mostly up to 76.7 µM. A digest of the protocol: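 VDR-UAS-bla HEK293T cells (2000/well, 2% charcoal-stripped FBS) were treated with titrated compounds plus 1-alpha,25-dihydroxyvitamin D3 (50 nM or 3 nM final) for 16 h at 37 C. CCF4 beta-lactamase fluorescence was read; Hill fits gave IC50.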
Vitamin D3 receptor (Homo sapiens), sequence (P11473 whole entry, looked up): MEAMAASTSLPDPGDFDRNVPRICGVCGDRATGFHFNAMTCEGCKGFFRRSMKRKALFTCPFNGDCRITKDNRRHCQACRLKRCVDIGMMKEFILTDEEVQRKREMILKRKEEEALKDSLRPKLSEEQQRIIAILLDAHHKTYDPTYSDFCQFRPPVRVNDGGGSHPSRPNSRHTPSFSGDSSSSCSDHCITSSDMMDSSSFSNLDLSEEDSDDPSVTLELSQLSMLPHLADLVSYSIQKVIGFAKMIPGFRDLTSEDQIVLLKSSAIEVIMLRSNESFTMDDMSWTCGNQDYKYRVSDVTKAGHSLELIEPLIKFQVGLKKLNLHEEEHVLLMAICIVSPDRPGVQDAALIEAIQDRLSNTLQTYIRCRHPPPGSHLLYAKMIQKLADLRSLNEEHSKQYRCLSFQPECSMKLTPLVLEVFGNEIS

Experiment [4] shares this target. As to the kind of experiment: qHTS assay for small molecule agonists of vitamin D receptor signaling (AID 588543).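 Note: 0% = DMSO basal and 100% = reference agonist control.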 Particulars: HEK293T VDR-UAS-bla, beta-lactamase ratio, 16 h; series mostly up to 76.8 µM. A digest of the protocol: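 GeneBLAzer VDR-UAS-bla HEK293T cells in 2% charcoal-stripped FBS medium were dosed with compound titrations for 16 h at 37 °C; CCF4 β-lactamase readout (405 nm ex, 460/530 nm em). EC50 and efficacy from Hill fits, normalized to 50 nM calcitriol (100%) and DMSO (0%).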

Experiment [5] can be described thus: qHTS assay for small molecule agonists of retinoid X receptor alpha signaling (AID 588544).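 For activation: 0% = DMSO basal wells and 100% = reference agonist.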 Particulars: HEK293T RXRa-UAS-bla, beta-lactamase reporter, 18 h; 530 nm emission.
For experiment [6], the target named is Retinoic acid receptor RXR-alpha (Homo sapiens) (UniProt P19793). The description is as above. Particulars: HEK293T RXRa-UAS-bla, beta-lactamase reporter, 18 h; series mostly up to 76.7 µM.
Retinoic acid receptor RXR-alpha (Homo sapiens), sequence (P19793 whole entry, looked up): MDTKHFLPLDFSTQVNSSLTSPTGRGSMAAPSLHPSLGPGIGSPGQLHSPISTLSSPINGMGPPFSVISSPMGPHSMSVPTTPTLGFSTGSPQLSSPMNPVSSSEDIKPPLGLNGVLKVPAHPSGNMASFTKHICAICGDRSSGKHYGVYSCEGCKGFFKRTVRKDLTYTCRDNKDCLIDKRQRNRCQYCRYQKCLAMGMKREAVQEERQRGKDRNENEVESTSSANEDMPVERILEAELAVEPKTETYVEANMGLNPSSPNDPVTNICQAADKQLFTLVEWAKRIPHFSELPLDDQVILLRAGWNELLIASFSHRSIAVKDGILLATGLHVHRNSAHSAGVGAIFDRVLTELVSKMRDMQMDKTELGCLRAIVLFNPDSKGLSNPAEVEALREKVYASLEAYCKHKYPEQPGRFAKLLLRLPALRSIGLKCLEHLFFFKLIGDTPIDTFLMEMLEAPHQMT
For experiment [7], the target named is Thyroid hormone receptor beta (Homo sapiens) (UniProt P10828). As to the kind of experiment: qHTS assay for small molecule agonists of thyroid hormone receptor beta signaling (AID 588545). Particulars: TR-UAS-bla GripTite HEK 293, beta-lactamase ratio, agonist mode, 18 h; series mostly up to 76.7 µM. A digest of the protocol: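 HEK 293 TR-UAS-bla; agonist mode; 18 hrs, 37 C; CCF4, ex 405/em 460 and 530 nm; norm. T3 10 nM = 100%, DMSO = 0%; Hill fit → EC50, efficacy.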
Thyroid hormone receptor beta (Homo sapiens), sequence (P10828 whole entry, looked up): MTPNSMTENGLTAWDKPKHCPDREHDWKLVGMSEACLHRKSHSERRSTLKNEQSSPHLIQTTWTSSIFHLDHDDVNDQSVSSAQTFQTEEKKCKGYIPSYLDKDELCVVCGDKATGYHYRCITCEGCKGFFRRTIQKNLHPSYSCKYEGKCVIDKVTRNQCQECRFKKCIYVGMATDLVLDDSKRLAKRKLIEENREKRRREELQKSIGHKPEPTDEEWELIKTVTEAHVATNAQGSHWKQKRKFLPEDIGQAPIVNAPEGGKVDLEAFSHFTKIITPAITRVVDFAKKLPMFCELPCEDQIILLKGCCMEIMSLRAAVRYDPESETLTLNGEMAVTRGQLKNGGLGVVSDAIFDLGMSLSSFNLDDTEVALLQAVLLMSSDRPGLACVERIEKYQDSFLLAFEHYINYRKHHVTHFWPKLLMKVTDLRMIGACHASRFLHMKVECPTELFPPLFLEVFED

The nature of experiment [8]: qHTS assay for small molecule antagonists of retinoid X receptor alpha signaling (AID 588546; active = well fitted inhibition curve with a large enough effect in the signal ratio, with a control signal flat, not every such curve was filed as active; the % refers to the signal ratio;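 note: cells stimulated with 9-cis-retinoic acid as agonist; % is set by controls: 0 for no effect and ±100 for the full control effect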). Particulars: HEK293T RXRa-UAS-bla, beta-lactamase ratio, antagonist mode; measured here: W530 green channel, cytotoxicity proxy. A digest of the protocol:
(§2)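 Beta-lactamase reporter inhibition, read as CCF4 fluorescence ratio (ex 405, em 460/530 nm) after 2 h at RT. HEK293T UAS-bla cells, 2500/well, were stimulated with 9-cis-RA at 500 or 100 nM final alongside test compound for 18 h at 37 C.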

Experiment [9] can be described thus: qHTS assay for small molecule activators of the nuclear factor-kappa B (NF-kB) signaling pathway (AID 651749; active = well fitted activation curve with a large enough effect in the signal ratio; the % refers to the signal ratio; note: % of control where 0% means no effect). The conditions noted are these: NF-kB-bla ME-180 cells, beta-lactamase FRET ratio, 16 h; activation: stronger effect = higher value. A digest of the protocol:
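Beta-lactamase reporter expression, controlled by NF-kB response elements in ME-180 cells, was quantified fluorometrically via FRET disruption; cells at 2,000/well had been incubated with 23 nL test compound for 16 hr.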

Experiment [10] can be described thus: qHTS assay for environmental chemicals that activate the Aryl hydrocarbon Receptor (AhR) signaling pathway (AID 651777; active = well fitted curve in the direction sought with a large enough effect; an effect the other way counts as inactive or inconclusive; note: % of control where 0% means no effect; nearly all actives have a fitted effect of over 15% in size). Particulars: 1A2-DRE human hepatoma cells, luciferase, 24 h; activation: stronger effect = higher value. Put shortly:
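Measured luciferase activity, read 30 min after One-Glo addition at room temperature, from human hepatoma cells bearing a dioxin response element–CYP1A2 promoter reporter and exposed to compound for 24 hr at 37 C.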

In experiment [11] the target is Peroxisome proliferator-activated receptor alpha (Homo sapiens) (UniProt Q07869). As to the kind of experiment: qHTS assay for small molecule agonists of the peroxisome proliferator-activated receptor alpha (PPARalpha) signaling pathway (AID 651778; active = well fitted curve in the direction sought with a large enough effect; an effect the other way counts as inactive or inconclusive; note: % of control where 0% means no effect). The conditions noted are these: PathHunter PPARalpha complementation, chemiluminescence, 6 h; max response: stronger effect = higher value. Put shortly: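 Cells plated at 2,000/well and held overnight at 37 C, 5% CO2, then compound added by pin tool for 6 hr; after PathHunter detection reagent and 60 min at room temperature, chemiluminescence from enzyme complementation was read.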
Peroxisome proliferator-activated receptor alpha (Homo sapiens), sequence (Q07869 whole entry, looked up): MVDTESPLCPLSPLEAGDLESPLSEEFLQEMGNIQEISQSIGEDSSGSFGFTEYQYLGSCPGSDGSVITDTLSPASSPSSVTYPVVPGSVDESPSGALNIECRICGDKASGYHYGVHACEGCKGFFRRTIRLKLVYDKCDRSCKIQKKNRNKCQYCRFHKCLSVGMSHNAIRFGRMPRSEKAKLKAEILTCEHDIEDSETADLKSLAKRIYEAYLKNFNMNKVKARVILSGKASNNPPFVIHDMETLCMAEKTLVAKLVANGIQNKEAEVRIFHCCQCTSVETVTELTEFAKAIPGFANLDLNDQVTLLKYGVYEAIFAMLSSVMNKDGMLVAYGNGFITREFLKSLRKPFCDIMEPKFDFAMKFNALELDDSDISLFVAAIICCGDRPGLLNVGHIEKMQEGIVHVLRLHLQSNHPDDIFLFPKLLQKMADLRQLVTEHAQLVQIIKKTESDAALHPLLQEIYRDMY

Experiment [12] in a line: qHTS assay for small molecule agonists of the antioxidant response element (ARE) signaling pathway measured by Nrf2-dependant transcriptional activity (AID 720636; active = well fitted curve in the direction sought with a large enough effect in the repeat runs; an effect the other way counts as inactive or inconclusive;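 note: HepG2 cells with an ARE-driven luciferase reporter; % of control where 0% means no effect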). The conditions noted are these: ARE-luc HepG2, Nrf2 luciferase reporter, 16 h; series mostly up to 92.4 µM. Put shortly:
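In HepG2 cells engineered with an Nrf2-responsive luciferase gene, ARE induction was quantified as luminescence after 16 hr compound treatment at 37 C.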

The nature of experiment [13]: qHTS assay for small molecule agonists of the antioxidant response element (ARE) signaling pathway measured by Nrf2-dependant transcriptional activity - cell viability counter screen (AID 720653; active = well fitted curve in the direction sought with a large enough effect in the repeat runs; an effect the other way counts as inactive or inconclusive; note: % is set by controls: 0 for no effect and ±100 for the full control effect). Particulars: ARE-bla HepG2 viability, CellTiter-Glo ATP luminescence, 16 h; max response: stronger effect = lower value. Put shortly: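 ARE-bla HepG2 cells (2,000/well) rested 5 hrs at 37C/5% CO2, then exposed to compounds in DMSO for 16 hrs. Viability was read in the same wells as intracellular ATP by luminescence, 30 min at room temperature after reagent addition.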

Experiment [14] can be described thus: qHTS assay for cell viability of HEK293 cells (AID 743288; active = well fitted curve in the direction sought with a large enough effect; an effect the other way counts as inactive or inconclusive; note: % is set by controls: 0 for no effect and ±100 for the full control effect; nearly all actives have a fitted effect of over 50% in size). The conditions noted are these: ATP luminescence (CellTiter-Glo), 18 h; max response: stronger effect = lower value. A digest of the protocol: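 After 18 h compound exposure at 37 C, parental HEK293 cells (2,000/well) are lysed with CellTiter-Glo and luminescence is read following 30 min at room temperature.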

Experiment [15] is described as follows: qHTS assay for cell viability of the p53RE-bla HCT-116 cell line (AID 743292; active = well fitted curve in the direction sought with a large enough effect; an effect the other way counts as inactive or inconclusive; note: % is set by controls: 0 for no effect and ±100 for the full control effect; nearly all actives have a fitted effect of over 55% in size). The conditions noted are these: p53RE-bla HCT-116 viability, ATP luminescence, 16 h; series mostly up to 95 µM. Put shortly: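 Intracellular ATP of p53RE-bla HCT-116 cells measured by luciferase luminescence following 16 h compound incubation at 37 C; DMSO-only wells served as vehicle controls.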

The target in experiment [16] is Nuclear receptor subfamily 1 group I member 2 (Rattus norvegicus) (UniProt Q9R1A7). As to the kind of experiment: qHTS assay for small molecule activators of the rat pregnane X receptor (rPXR) signaling pathway (AID 651751; call rule not given here; note: 0% is about no effect). The conditions noted are these: rPXR reporter cells, luciferase (One-Glo), 24 h.
Nuclear receptor subfamily 1 group I member 2 (Rattus norvegicus), sequence (Q9R1A7 whole entry, looked up): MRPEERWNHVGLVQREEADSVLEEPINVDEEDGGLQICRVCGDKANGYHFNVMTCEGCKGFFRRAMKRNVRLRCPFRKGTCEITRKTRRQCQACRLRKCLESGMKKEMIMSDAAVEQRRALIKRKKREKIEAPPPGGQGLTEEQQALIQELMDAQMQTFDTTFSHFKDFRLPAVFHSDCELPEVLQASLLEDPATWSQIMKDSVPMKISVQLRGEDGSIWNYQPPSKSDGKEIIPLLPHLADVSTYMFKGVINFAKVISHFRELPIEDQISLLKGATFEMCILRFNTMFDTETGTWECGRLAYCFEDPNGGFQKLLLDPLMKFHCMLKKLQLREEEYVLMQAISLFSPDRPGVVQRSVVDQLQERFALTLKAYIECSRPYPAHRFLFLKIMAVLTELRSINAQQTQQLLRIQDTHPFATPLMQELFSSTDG
Experiment [17] is described as follows: qHTS assay for small molecule activators of the human pregnane X receptor (PXR) signaling pathway (AID 720659; call rule not given here; note: 0% is about no effect). Particulars: DPX-2 HepG2 CYP3A4-luciferase, 24 h; series mostly up to 92.3 µM.
Experiment [18] deals with Peroxisome proliferator-activated receptor gamma (Homo sapiens) (UniProt P37231). Nature of the experiment: qHTS assay for small molecule agonists of peroxisome proliferator-activated receptor gamma signaling (AID 588536; active = well fitted curve in the direction sought with a large enough effect in the signal ratio, with a control signal flat, not every such curve was filed as active; the % refers to the signal ratio). Particulars: HEK293 PPARg-UAS-bla, beta-lactamase ratio, 16 h, percent of rosiglitazone response, DMSO as zero; series mostly up to 76.7 µM. A digest of the protocol: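 Beta-lactamase reporter read-out: CCF4 fluorescence (ex 405, em 460/530 nm) after 2 h at RT. HEK293 GeneBLAzer cells were treated for 16 h at 37 C. Hill fits gave EC50 and efficacy versus 2 uM rosiglitazone (100%) and DMSO (0%).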
Peroxisome proliferator-activated receptor gamma (Homo sapiens), sequence (P37231 whole entry, looked up): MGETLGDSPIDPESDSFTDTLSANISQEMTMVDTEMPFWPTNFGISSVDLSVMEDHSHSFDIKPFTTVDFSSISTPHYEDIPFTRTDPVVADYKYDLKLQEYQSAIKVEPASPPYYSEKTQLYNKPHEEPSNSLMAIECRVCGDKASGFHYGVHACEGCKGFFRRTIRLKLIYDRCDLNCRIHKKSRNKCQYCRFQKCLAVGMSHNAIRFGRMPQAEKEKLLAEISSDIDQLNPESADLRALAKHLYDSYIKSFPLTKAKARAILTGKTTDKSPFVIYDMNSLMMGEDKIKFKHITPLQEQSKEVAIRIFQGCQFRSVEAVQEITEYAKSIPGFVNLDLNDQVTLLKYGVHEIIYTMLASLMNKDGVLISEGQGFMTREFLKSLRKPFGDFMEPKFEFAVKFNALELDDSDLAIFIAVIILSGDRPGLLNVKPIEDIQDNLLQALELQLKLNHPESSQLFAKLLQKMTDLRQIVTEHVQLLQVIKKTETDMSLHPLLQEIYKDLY

The target in experiment [19] is Retinoic acid receptor RXR-alpha (Homo sapiens) (UniProt P19793). Nature of the experiment: qHTS assay for small molecule antagonists of retinoid X receptor alpha signaling (AID 588546).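 Note: cells stimulated with 9-cis-retinoic acid as agonist; % is set by controls: 0 for no effect and ±100 for the full control effect.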 The conditions noted are these: HEK293T RXRa-UAS-bla, beta-lactamase ratio, antagonist mode. A digest of the protocol:
as §2

Experiment [20] is described as follows: qHTS assay for small molecule activators of the p53 signaling pathway (AID 651743; active = well fitted activation curve with a large enough effect in the signal ratio, not every such curve was filed as active; the % refers to the signal ratio; note: % of control where 0% means no effect). Particulars: HCT-116 p53RE-bla, beta-lactamase FRET ratio, 16 h; activation: stronger effect = higher value. A digest of the protocol: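 Here HCT-116 cells with an integrated p53-responsive beta-lactamase gene were incubated with compounds (16 hours, 37 C) after a 5-hour plating period; beta-lactamase activity was detected as fluorescence intensity via B/G FRET substrate.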

The structures appear in SMILES notation. Results filed as inconclusive are left out. Calls of active or inactive are those of the source. Unless noted, calls come from the whole dose curve.

Peroxisome proliferator-activated receptor delta (Homo sapiens), sequence (Q03181 whole entry, looked up): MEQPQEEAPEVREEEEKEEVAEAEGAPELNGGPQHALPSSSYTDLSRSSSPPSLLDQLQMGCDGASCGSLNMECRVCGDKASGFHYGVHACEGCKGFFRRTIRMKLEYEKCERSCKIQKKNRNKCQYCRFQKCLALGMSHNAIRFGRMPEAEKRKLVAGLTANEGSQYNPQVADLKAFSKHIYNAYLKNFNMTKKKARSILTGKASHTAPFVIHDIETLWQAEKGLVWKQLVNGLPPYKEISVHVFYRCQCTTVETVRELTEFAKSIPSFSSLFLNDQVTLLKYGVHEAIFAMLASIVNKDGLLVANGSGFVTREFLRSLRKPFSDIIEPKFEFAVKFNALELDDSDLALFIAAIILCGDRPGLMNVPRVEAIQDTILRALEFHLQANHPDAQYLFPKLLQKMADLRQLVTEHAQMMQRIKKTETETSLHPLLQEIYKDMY

For `O=S(=O)(O)c1ccc(N=Nc2c(O)ccc3cc(S(=O)(=O)O)ccc23)cc1`, the max response in experiment [1] was -5.34%; in experiment [5], -4.64%; in experiment [8], -15.1%; in [11], -7.14% (inactive); in experiment [13] it was -22.3% (inactive); in [14], -13.8% (inactive). In addition, the max response in [16] was -7.92% (inactive). Also, the Potency entry in experiment [2], in experiment [3], in experiment [6], in [7], in experiment [12] and in [15] was “inactive” in each case. The result in experiment [4] and in experiment [17] was inactive. Moreover, the activation in experiment [9] is -0.945% (inactive); in experiment [10], -1.77% (inactive).

On to `OCC(CO)(CO)COCC(CO)(CO)CO`, for which the result in [18] and in experiment [4] was inactive. For the same compound, the Potency entry in [3], in [6], in [7], in [12] and in experiment [15] was “inactive” in each case. The max response in experiment [5] was -6.03%; in experiment [8], -4.98%; in experiment [19], -11.8% (inactive); in [13], 3.18% (inactive); in experiment [16] it was 3.21% (inactive). Also, the activation was -2.73% (inactive) in experiment [20], -2.64% (inactive) in experiment [9] and 3.82% (inactive) in experiment [10].

Regarding `CN(C)C(=O)Nc1ccccc1`, the max response in experiment [1] is 13.2%; in [5], -10.1%; in experiment [8], -0.672%; in experiment [19] it was -1.05% (inactive); in experiment [11], -2.12% (inactive); in experiment [13], 1.07% (inactive). Besides, the max response was 1.22% (inactive) in experiment [14] and 1.09% (inactive) in experiment [16]. Further, the Potency result in [2], in experiment [6], in [7], in experiment [12] and in experiment [15] was “inactive” in each case. In addition, the outcome in experiment [18], in [4] and in [17] was inactive. For the same compound, the activation in [9] was -1.78% (inactive); in experiment [10], 2.58% (inactive).

Regarding `CC(C)(C)c1ccc(O)c(C(C)(C)C)c1`, the result in experiment [18] and in [4] was inactive. The Potency entry in experiment [3], in [6], in experiment [7], in experiment [12] and in [15] was “inactive” each time. For the same compound, the max response in experiment [5] was -10.9%; in experiment [8], -6.68%; in [19], -3.49% (inactive); in experiment [11] it was 8.37% (inactive); in experiment [13] it was -2.61% (inactive); in experiment [14], -8.41% (inactive). For the same compound, the max response in experiment [16] was 6.32% (inactive). Also, the activation in experiment [20] is 1.63% (inactive); in experiment [9], -1.75% (inactive); in experiment [10] it was 0.859% (inactive).

In the case of `NCCCCCCCCCCC(=O)O`, the max response was 0.715% in experiment [1]; -7.72% in experiment [5]; -1.64% (inactive) in experiment [11]; -2.31% (inactive) in experiment [13]; -12% (inactive) in [14]; 1.01% (inactive) in experiment [16]. In addition, the Potency result in [2], in experiment [3], in experiment [6] and in experiment [15] was “inactive” each time. Besides, the result in experiment [18] and in experiment [4] was inactive. For the same compound, the results for the activation in [20], in experiment [9] and in [10] were 0.322% (inactive), -0.282% (inactive) and 6.19% (inactive), respectively.

On to `O=S(=O)(O)c1cc(S(=O)(=O)O)c2c(N=Nc3ccccc3)c(O)ccc2c1`, for which the max response is -19.3% in [1]; -6.55% in experiment [5]; -5.78% (inactive) in [11]; -12.7% (inactive) in experiment [14]; 3.04% (inactive) in experiment [16]. Also, the Potency result in experiment [2], in [3], in experiment [6], in experiment [7], in experiment [12] and in experiment [15] was “inactive” throughout. Moreover, the activation in experiment [20] was -0.0659% (inactive); in experiment [9] it was 1.12% (inactive); in experiment [10], 0.18% (inactive).

Regarding `CSC(=O)c1cccc2nnsc12`, the max response in experiment [1] is 21.6%; in [5], -10.1%; in [8], -10.7%; in experiment [19], 12.7% (inactive); in experiment [13], 15.6% (inactive); in experiment [14], 3.92% (inactive). Moreover, the Potency entry in [2], in [3], in experiment [6], in experiment [7] and in [12] was “inactive” throughout. The outcome in [18], in experiment [4] and in [17] was inactive. Also, the activation in experiment [20] is 1.69% (inactive); in experiment [10] it was 0.806% (inactive).

The values are drawn from PubChem BioAssay (NCATS).
